Inconclusive results are not listed. Where a call stands in place of a potency, no number is given. Calls of active or inactive are those of the source. Calls come from the whole dose curve.
Molecular target: Nucleoprotein (Lymphocytic choriomeningitis virus (strain Armstrong)) (UniProt P09992)
Test: qHTS for Inhibitors of the Functional Ribonucleoprotein Complex (vRNP) of Lymphocytic Choriomeningitis Arenaviruses (LCMV): LCMV Primary Screen - GLuc reporter signal (AID 1347086); note: nearly all actives have a fitted effect of over 70% in size
Details: LCMV minigenome vRNP cell assay, Gaussia luciferase reporter; series mostly up to 57.5 µM
Potency is the fitted concentration of half-maximal effect.

Sequence of Nucleoprotein (Lymphocytic choriomeningitis virus (strain Armstrong)) (P09992 whole entry, looked up): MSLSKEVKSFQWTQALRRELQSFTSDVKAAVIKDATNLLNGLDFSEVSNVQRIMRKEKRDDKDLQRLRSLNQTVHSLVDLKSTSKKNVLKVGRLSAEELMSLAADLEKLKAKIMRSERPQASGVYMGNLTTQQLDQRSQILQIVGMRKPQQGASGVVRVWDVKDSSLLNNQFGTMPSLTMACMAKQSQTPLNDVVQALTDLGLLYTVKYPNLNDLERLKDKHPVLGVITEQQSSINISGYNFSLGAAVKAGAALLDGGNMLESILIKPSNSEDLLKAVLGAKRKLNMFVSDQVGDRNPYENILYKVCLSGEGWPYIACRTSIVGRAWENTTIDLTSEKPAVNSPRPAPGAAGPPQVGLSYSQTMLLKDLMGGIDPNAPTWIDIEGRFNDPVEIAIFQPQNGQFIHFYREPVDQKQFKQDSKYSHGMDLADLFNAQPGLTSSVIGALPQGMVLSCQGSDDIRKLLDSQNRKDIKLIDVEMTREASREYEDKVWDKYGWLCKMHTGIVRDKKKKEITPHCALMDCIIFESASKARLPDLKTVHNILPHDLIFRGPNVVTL

SMILES	Potency
CC1=C[C@@H]2c3cccc4[nH]cc(c34)C[C@H]2N(C)C1	inactive
C=C1C(=O)[C@@]23C(CC[C@@H]1[C@H]2O)[C@@]12CO[C@]3(O)[C@@H](O)[C@@H]1C(C)(C)CC[C@@H]2O (stereo not given in full)	1.22 µM (active)
CCN1C[C@]2(C)CC[C@H](OC)[C@]34C5C[C@@H]6CC[C@@](O)(C5C(=O)O6)C(C13)[C@@H](OC(=O)c1ccccc1)C24	inactive
Clc1ccc(COC(Cn2ccnc2)c2ccc(Cl)cc2Cl)c(Cl)c1 (stereo not given)	inactive
C[C@@]12CCC(OS(=O)(=O)O)C[C@@H]1CCC1C2CC[C@]2(C)C(=O)CCC12 (stereo not given in full)	inactive
C=C1C2C[C@]3(C4CC5[C@@]6(C)CC[C@H](O)[C@@]5(C3CC2=O)C4[N+]([O-])(CC)C6)[C@@H]1O (stereo not given in full)	inactive
C1CC[C@H]([C@@]23C[C@H](C[C@H]4CCCN[C@H]42)[C@@H]2CCCCN2C3)NC1	inactive
COC1=C[C@]23CCCN2CCc2cc4c(cc2[C@@H]3[C@@H]1O)OCO4	inactive
CN(C/C=C/c1ccccc1)Cc1cccc2ccccc12	inactive
CC(C)c1cnn2c(NCc3ccccc3)cc(N[C@@H](CO)[C@H](O)CO)nc12	1.72 µM (active)
CO[C@@H]1C(N(C)C(=O)c2ccccc2)C[C@H]2O[C@]1(C)n1c3ccccc3c3c4c(c5c6ccccc6n2c5c31)C(=O)NC4=O (stereo not given in full)	inactive
CCCOc1ccc2[nH]cc(C3=CCNCC3)c2n1	inactive
O=C1NCCc2[nH]c(-c3ccncc3)cc21	10.9 µM (active)
CCC1CN2CCC1CC2C(O)c1ccnc2ccccc12 (stereo not given)	inactive
Cc1c(-c2ccc(O)cc2)n(Cc2ccc(OCCN3CCCCCC3)cc2)c2ccc(O)cc12	inactive
COC(=O)C1=CO[C@@H](C)[C@@H]2CN3CC[C@]4(C(=O)Nc5c4ccc(OC)c5OC)[C@H]3C[C@H]12	inactive
CCCCC(C)(C)[C@H](O)C=C[C@H]1[C@H](O)CC(=O)[C@H]1CC=CCCCC(=O)O	inactive
O=C1CCC[C@H]2[C@H]3CCCN4CCCC(=CN12)[C@@H]34	inactive
O=C(NCCCCN1CCOCC1)c1cc2ccccc2o1	inactive
Cc1ccc(C(=O)Nc2cccc(C(F)(F)F)c2)cc1Nc1nc(-c2cccnc2)nc2c1cnn2C	inactive

SMILES	Potency
N#CC1(c2cccc(C(=O)Nc3cc(Oc4ccc5nc(NC(=O)C6CC6)sc5n4)ccc3F)c2Cl)CC1	inactive
C/C=C1/CN2CC[C@]34C(=C(C=O)[C@H]1C[C@@H]23)Nc1ccccc14	inactive
O=C1C[C@@H](c2ccc(O)cc2)Oc2cc(O)cc(O)c21	inactive
OC[C@@H]1[C@@H](O)[C@H](O)[C@H]2[C@@H](O)CCN21	inactive
C[N+](C)([O-])CCNc1ccc(NCC[N+](C)(C)[O-])c2c1C(=O)c1c(O)ccc(O)c1C2=O	inactive
Clc1ccc2c(c1)N=C(N1CCNCC1)c1ccccc1N2	inactive
O=C(O)CF	inactive
CC(C)c1nn(-c2c(Cl)cccc2Cl)c2nc(Cc3ccc(OCCO)cc3)[nH]c(=O)c12	0.243 µM (active)
CC1(C)OC1COc1c2occc2cc2ccc(=O)oc12 (stereo not given)	inactive
CC(C)(O)C1OC2CCC3(C)C(O)(CCC4Cc5c([nH]c6ccccc56)C43C)C2=CC1=O (stereo not given)	inactive
OCCCNc1cc(-c2ccnc(Nc3cccc(Cl)c3)n2)ccn1	0.968 µM (active)
COc1ccc(CCN(C)CCCC(C#N)(c2ccc(OC)c(OC)c2)C(C)C)cc1OC (stereo not given)	inactive
CCN1C[C@]2(C)CC[C@H](OC)[C@@]34[C@H]1C1(OCO[C@@]15C[C@H](OC)C1C[C@]3(O)C5[C@H]1OC)[C@@H](O)[C@H]24	inactive
OC1(c2ccc(Cl)cc2)CCN(Cc2c[nH]c3ccccc23)CC1	inactive
O=S(=O)(c1cccc2c(Cl)cccc12)N1CCCNCC1	inactive
CS(=O)(=O)N(Cc1ccco1)CC(O)Cn1c2ccccc2c2ccccc21 (stereo not given)	inactive
CN1C2CCC1CC(OC(=O)C1CCC(C(=O)OC3CC4CCC(C3)N4C)(c3ccccc3)c3ccccc31)C2 (stereo not given)	inactive
O=S(=O)(c1cccc2c(I)cccc12)N1CCCNCC1	inactive
CNCC[C@H](Oc1ccc(C(F)(F)F)cc1)c1ccccc1	inactive
O=c1ccc2c(O)c3ccoc3cc2o1	inactive
